# Screens as filed in PubChem BioAssay.
# Only some compounds are listed: those with a hit (about 9.9% of all), similar ones and a draw of the others.
# KB-V1 MDR tox: KB-V1 MDR subline cytotoxicity; 400,000 tested, 3.4% active; Potency, µM (series often up to 46.1 µM), hits mostly cytotoxic; KB-V1 MDR cells viability, CellTiter-Glo, 72 h; also: potency is read from the fitted curve at half-maximal effect; % is scaled to controls: 0 for no effect and ±100 for the full control effect; nearly all actives have a fitted effect of over 60% in size
#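 Drug-selected KB-V1 cells, grown in DMEM lacking phenol red with 10% FBS, receive compound titrations; after three days at 37 degrees C, surviving cell ATP is quantified by CellTiter-Glo luminescence and responses normalized and curve-fitted.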
# KB-3-1 tox: KB-3-1 parental cell cytotoxicity; Potency, µM (series often up to 46.1 µM), actives largely listed as cytotoxic; KB-3-1 viability, CellTiter-Glo ATP luminescence, 72 h; 400,000 tested, 1.4% active; also: potency is read from the fitted curve at half-maximal effect; % is scaled to controls: 0 for no effect and ±100 for the full control effect; nearly all actives have a fitted effect of over 60% in size
#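 Cytotoxicity measured as CellTiter-Glo luminescence after 72 h at 37 C. Compound titrations were pinned onto drug-naive KB-3-1 parental adenocarcinoma cells grown in DMEM with 10% FBS, and normalized data fitted to concentration-response curves.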
# MCF10A rerep: induces DNA re-replication in MCF 10a normal breast cells | 350,000 tested, 2.9% active | Potency, µM (titrated, usually from 46.1 µM), for the others: top-dose activity, positive = re-replication, actives largely listed as activators | MCF 10A DNA re-replication, Hoechst nuclear intensity, 48 h; also: potency is read from the fitted curve at half-maximal effect; % of control where 0% means no effect; nearly all actives have a fitted effect of over 50% in size
# IL-1B inflam inh: inflammasome signaling inhibition, IL-1 beta readout; activity change, % at 57.5 µM; 360,000 tested, 4.7% active; THP-1 LPS/ATP IL-1B secretion, AlphaLISA, 16 h; active compounds read low; in the data active = activity change below about -50%; inconclusive = mostly about -30% to -49%; also: % is scaled to controls: 0 for no effect and ±100 for the full control effect
#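 THP-1 cells pretreated 1 hr with compounds (up to 57.5 uM final), then stimulated with LPS (250 ng/mL final) plus ATP (1.25 mM final); secreted IL-1B measured by AlphaLISA after 16 hr, decreased signal indicating inhibition.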
# SW480 rerep: induces DNA re-replication in SW480 colon adenocarcinoma cells. SW480 DNA re-replication, Hoechst DNA content imaging, 48 h. Potency, µM (highest dose often 46.1 µM), for the others: at the top dose re-replication activation, actives largely listed as activators. 340,000 tested, 1.8% active; also: potency is read from the fitted curve at half-maximal effect; % of control where 0% means no effect; nearly all actives have a fitted effect of over 55% in size
#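 Quantitative HTS format with DMSO vehicle controls; 48 hr drug incubation at 37 C, then 40 min Hoechst staining and scanning imager measurement at 405 nm excitation.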
# Numbers without * were called inactive; i = inactive; ? = inconclusive; nt = no result shown. Unless noted, calls follow the shape of the dose curve; as a rule, active = well fitted curve in the direction sought with a large enough effect; inconclusive = small, poorly fitted or top-dose-only effect, or another doubt; inactive = no such curve, though single readings can be large; an effect the other way counts as inactive or inconclusive.
SMILES,KB-V1 MDR tox,KB-3-1 tox,MCF10A rerep,IL-1B inflam inh,SW480 rerep
Cc1ccc(OCc2nnn(CC(=O)NS(=O)(=O)c3c(C)noc3C)c2-c2ccccc2)cc1,i,i,nt,4.8,nt
O=C(CNS(=O)(=O)c1ccc(Br)s1)N1CCC(N2CCCCC2)CC1,i,i,3.7%,39.0,-4.9%
COC(=O)c1ccc(COc2ccccc2/C=C(\C#N)C(=O)Nc2ccccc2C)cc1,i,i,5.9%,22.0,-7.0%
O=C(NCc1ccccn1)c1cc(-c2ccc(-c3ccccc3)cc2)nc2ccccc12,i,i,?,-0.6,-131.5%
COc1ccc(NC(=O)CN(Cc2ccccc2)S(=O)(=O)c2ccc(C)cc2)cc1Cl,?,i,nt,nt,nt
CC(C)(C)NCc1cc(Br)ccc1OCc1cccs1,i,i,-2.2%,-58.9*,1.8%
CC(C)[C@@H]1Cc2[nH]c(=S)[nH]c(=O)c2[C@H](C)O1,5.8µM*,8.2µM*,nt,3.2,nt
CC(C)(C)n1ncc2c(=O)n(Cc3cccc(Cl)c3)cnc21,i,i,3.9%,?,-15.2%
CCCc1nc(SCC(=O)N2CCCC2)c2ccccc2n1,i,i,12.2%,1.2,-1.8%
COc1ccc2cc(S(=O)(=O)NC3CC(C)(C)NC(C)(C)C3)ccc2c1,i,i,15.3%,-5.9,?
COc1cc(CNCc2ccccn2)ccc1OCc1c(Cl)cccc1Cl,?,i,?,?,?
Cc1cc2nc(-c3ccc(SCC(=O)N4CCc5ccccc54)nc3)[nH]c2cc1C,i,i,13.4%,109.2,2.0%
O=C(Nc1ccccc1C(=O)Nc1nnc(C(F)(F)F)s1)c1ccccc1Cl,?,20.6µM*,?,-73.4*,?
COc1ccc(NC(=O)C(Cc2ccccc2)n2cccc2)cc1 (stereo not given),i,i,-14.0%,-73.2*,-6.5%
Cc1ccn2c(=O)cc(COc3ccc(NC(=O)COc4ccc(Cl)cc4)cc3)nc2c1,i,i,nt,nt,nt
COc1cccc(/C=C2/Oc3ccccc3N(CC(=O)NCC3CCCO3)C2=O)c1 (stereo not given),i,i,3.3%,-16.4,17.5%
O=C(Nc1cccc2c1CCCC2)c1ccc(Cl)c([N+](=O)[O-])c1,?,?,?,-72.9*,?
CCCOC(=O)CN1C(=O)c2ccc(C(=O)OCCC)cc2C1=O,i,i,-5.0%,21.3,-2.6%
COc1ccc(-c2nnn(CC(=O)N(Cc3ccc(F)cc3)C(C(=O)NC3CCCC3)c3ccc(F)cc3)n2)cc1 (stereo not given),?,i,?,25.4,-0.7%
c1ccc(C2OC3c4cccc5cccc(c45)C3N2c2ccccc2)cc1 (stereo not given),i,i,18.4µM*,89.6,?
COc1ccc(Br)cc1CN1CCC(N2CCCC2)CC1,i,i,23.1µM*,-67.5*,?
COC(=O)c1ccc(OCC(O)CN2CCc3cc(OC)c(OC)cc3C2c2ccccc2)cc1 (stereo not given),i,i,20.6µM*,-6.6,24.7%
CCCC[C@@H]1C=C(C(=O)O)[C@H](c2ccc(Br)cc2)N1S(=O)(=O)c1ccc(C)cc1,i,i,6.2%,0.0,?
Cn1c2ccccc2c(=O)c2ccc(C#CC3(O)CCCCC3)cc21,?,?,-3.8%,-53.8*,?
CCOC(=O)N1CCN(C(=O)c2ccc(CS(=O)c3ccccc3)o2)CC1 (stereo not given),i,i,0.6%,15.2,-0.5%
SMILES,KB-V1 MDR tox,KB-3-1 tox,MCF10A rerep,IL-1B inflam inh,SW480 rerep
COc1cccc(NC(=O)CN(C)C(=O)CCC(=O)c2cc(C)sc2C)c1,i,i,?,13.8,1.9%
COc1cc(OC)cc(-c2nc3nc(C)c(CCC(=O)Nc4ccc(C)c(C)c4)c(C)n3n2)c1,i,i,nt,nt,nt
O=C(CSc1n[nH]c(=O)n1Cc1ccccc1)Nc1ccc(F)c(F)c1F,16.4µM*,?,17.9%,16.6,-8.5%
CN(C)CCC=C1c2ccccc2C(C)(C)c2ccccc21,nt,nt,29.9µM*,nt,?
CN(C(=O)c1cccc(Br)c1)C1CCS(=O)(=O)C1 (stereo not given),i,i,0.6%,5.5,-90.4%
CN1CCN(c2ccc(NC(=S)NC(=O)c3cccc4c(Cl)cccc34)cc2)CC1,i,i,?,10.9,20.6µM*
CC(=O)N1CCN(S(=O)(=O)c2cccc(C(=O)NNC(=O)c3ccc(Br)cc3)c2)CC1,?,i,0.7%,1.2,-4.7%
COc1ccc(CCNC(=O)C2CC(O)CN2S(=O)(=O)c2ccc(Cl)cc2)cc1OC (stereo not given),i,i,6.4%,5.8,13.8%
Cc1ccc(Nc2nc(=O)c3cccnc3s2)cc1,i,i,16.4µM*,30.0,9.2µM*
COc1cc(CNCCc2ccccc2)cc(Cl)c1OCc1ccccc1,18.4µM*,?,23.1µM*,-103.9*,?
O=C(CN1C(=O)/C(=C\c2cccc(Cl)c2)Sc2ccccc21)NCCCN1CCOCC1,i,i,20.6µM*,-5.8,?
COc1ccc2c(c1)CCCN2C(N)=Nc1ccc(Cl)cc1,i,i,-2.9%,-62.9*,-10.8%
CC(C)(C)N1CC(c2nc3ccccc3n2CCOc2ccccc2)CC1=O (stereo not given),i,i,0.5%,-18.6,0.1%
Oc1ccccc1N=Nc1nc(-c2ccccc2)c(-c2ccccc2)[nH]1,0.92µM*,i,?,-9.4,?
Cc1ccc(C)c(NC(=O)CCC(=O)N2CCOc3ccccc32)c1,i,i,?,-12.6,-2.7%
COc1cccc(OCC(=O)N(C)Cc2nc(-c3cccc(C)c3)no2)c1,23.1µM*,i,4.2%,-1.3,-6.6%
O=C(CCCc1ccccc1)Nc1nncs1,9.2µM*,i,-4.4%,-5.0,-13.5%
O=C(CN1/C(=C(/O)c2ccccc2)C(=O)c2ccccc2S1(=O)=O)c1ccccc1,1.46µM*,?,6.0%,-8.6,-4.9%
CCC(C)(C)n1nnnc1C(C(C)C)N(CCN1CCOCC1)Cc1cc2cccc(C)c2[nH]c1=O (stereo not given),14.6µM*,i,4.1%,-17.1,3.3%
Cc1ccc(-c2cc(C(=O)NCc3ccccn3)c3ccccc3n2)cc1C,14.6µM*,?,5.8µM*,-13.8,?
COc1cc(C(=S)N2CCOCC2)ccc1OC(=O)c1ccccc1C,i,i,5.6%,-7.1,18.4µM*
S=C(Nc1cccc(Cl)c1)Nc1cccc2cnccc12,23.1µM*,18.4µM*,?,?,-1.1%
